Laboratory results taken from PubChem BioAssay (NCATS).
Several values for one entry are separate records, joined by “and”; a condition that tells them apart may be missing. Equal entries are not always repeated. Records with an inconclusive call do not appear. A number with no mark means an inactive call. Activity calls are given as the source filed them. Calls come from the whole dose curve; as a rule, active = well fitted curve in the direction sought with a large enough effect; inconclusive = small, poorly fitted or top-dose-only effect, or another doubt; inactive = no such curve, though single readings can be large; an effect the other way counts as inactive or inconclusive.

What was measured:
[1] = Viability qHTS for spleen associated tyrosine kinase inhibitor (SYKi) drug resistant MV4-11 cells (AID 1963824); note: nearly all actives have a fitted effect of over 35% in size; note: potency is the fitted concentration of half-maximal effect
Outline: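 SYK-inhibitor-resistant MV4-11 AML cells were seeded at 500 per well onto compound and cultured 72 hours (37 °C, 5% CO2). CellTiter-Glo was then added, and after 10 min at room temperature, luminescence gave viability.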

[2] = Cellular viability qHTS for adrenocortical cancer (ACC) cell line SW-13 (AID 1963989); settings: SW-13 ACC cells viability, CellTiter-Glo, 48 h; activity (max response): stronger effect = lower value; note: nearly all actives have a fitted effect of over 65% in size; note: potency is the fitted concentration of half-maximal effect;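 for activity (max response): cells grown in serum-free medium with ITS supplement; % is set by controls: 0 for no effect and ±100 for the full control effect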
Outline: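 Compound titrations (up to 46 uM final, in DMSO) were applied to SW-13 cells for 48 h at 37C/5% CO2. Reading used CellTiter-Glo after 20 min at room temperature; fitted curves yielded IC50 and efficacy.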

[3] = Cellular viability qHTS for adrenocortical cancer (ACC) cell line NCI-H295R (AID 1963990); note: nearly all actives have a fitted effect of over 60% in size; note: potency is the fitted concentration of half-maximal effect
Outline: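 Readout: CellTiter-Glo luminescence, 20 min RT. Exposure: 48 h, 37C/5% CO2. Cells: NCI-H295R, ITS-DMEM serum-free. Range: up to 46 uM. Analysis: 4PL fit, IC50 plus efficacy.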

[4] = Quantitative highthroughput screen to assess conditional lethalithy of P12 Ichikawa cells grown in Human Plasma-Like Medium with dialyzed fetal bovine serum (HPLM+ds) (AID 1963879); settings: Potency: viability; note: potency is the fitted concentration of half-maximal effect; nearly all actives have a fitted effect of over 35% in size
Outline: (§1)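 Each medium arm—HPLM with 10% dialyzed FBS, or RPMI1640 with 5 mM glucose and 10% untreated or dialyzed FBS—was screened against an 11-point, 3-fold compound titration for 48 h at 37 °C, with CellTiter-Glo luminescence as endpoint.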

[5] = Quantitative highthroughput screen to assess conditional lethalithy of P12 Ichikawa cells grown in RPMI1640 with untreated serum (RPMI+s) (AID 1963881); settings: Potency: viability; note: potency is the fitted concentration of half-maximal effect; nearly all actives have a fitted effect of over 35% in size
Outline: as §1

[6] = Quantitative highthroughput screen to assess conditional lethalithy of SEM cells grown in Human Plasma-Like Medium with dialyzed fetal bovine serum (HPLM+ds) (AID 1963882); note: nearly all actives have a fitted effect of over 35% in size; note: potency is the fitted concentration of half-maximal effect; for Viability: series mostly up to about 46 µM
Outline: as §1

[7] = Quantitative highthroughput screen to assess conditional lethalithy of SEM cells grown in RPMI1640 with dialyzed fetal bovine serum (RPMI+ds) (AID 1963884); note: nearly all actives have a fitted effect of over 35% in size; note: potency is the fitted concentration of half-maximal effect;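 for Viability: series mostly up to about 46 µM; 100% = DMSO control wells and 0% = empty wells without cells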
Outline: as §1

[8] = Quantitative highthroughput screen to assess conditional lethalithy of P12 Ichikawa cells grown in RPMI1640 with dialyzed fetal bovine serum (RPMI+ds) (AID 1963880); settings: Potency: P12-Ichikawa viability
Outline: as §1

For `O=[N+]([O-])c1cc([As](=O)(O)O)ccc1O`, the Potency [1] was “inactive”, the activity (max response) [2] was 2.65% and the Potency [3] was “inactive”.
With `Cc1ccc(-c2nc3ccc(C)cn3c2CC(=O)N(C)C)cc1` the Potency [1] was “inactive”, the activity (max response) [2] was -1.33% and the Potency [3] was “inactive”.
For `c1cc2c(c(N3CCNCC3)c1)OCCO2`, the Potency [1] was “inactive” and the activity (max response) [2] was -0.802%.
With `O=S(=O)(CC1CS1)c1ccc(Oc2ccccc2)cc1` (configuration not stated) the Potency [1] was 10.5 µM (active) and the activity (max response) [2] was -6.36%.
For `CC[n+]1c(-c2ccccc2)c2cc(N)ccc2c2ccc(N)cc21`, the Potency [1] was 4.22 µM (active), the Potency [2] was 5.17 µM (active) and the Potency [3] was 14.6 µM (active).
In the case of `C[C@H]1CNCCc2ccc(Cl)cc21`, the Potency [1] is reported as “inactive” and the activity (max response) [2] is reported as -1.47%.
In the case of `C[C@H]1CCC/C=C/C2C[C@H](O)C[C@H]2[C@H](O)/C=C/C(=O)O1` (some centres not stated), the Potency [1] is reported as 92 nM (active) and 118 nM (active) and the Potency [2] is reported as 0.282 µM (active).
In the case of `CC[C@H](O)C(C[C@H](C)N(C)C)(c1ccccc1)c1ccccc1`, the Potency [1] is reported as “inactive” and the activity (max response) [2] is reported as -19.9%.
With `COc1ccc2c(c1OC)CN1CCc3cc4c(cc3C1C2)OCO4` (configuration not stated) the Potency [1] was 4.11 µM (active), the Potency [4] was 2.64 µM (active) and the Potency [5] was 1.87 µM (active). For the same compound, the Potency [6] was 1.05 µM (active) and the Potency [7] was 0.469 µM (active).
With `COc1c2c(cc3c1OCO3)CCN(C)C2` the Potency [1] was “inactive”, the activity (max response) [2] was -10% and the Potency [3] was “inactive”.
With `Cc1cc(O)ccc1Cl` the Potency [1] was “inactive” and the activity (max response) [2] was 10.8%.
With `CCOC(=O)Nc1ccc(NCc2ccc(F)cc2)cc1N` the Potency [1] was 18.6 µM (active), the Potency [8] was “inactive” and the Potency [6] was “inactive”. For the same compound, the Potency [7] was “inactive”, the activity (max response) [2] was -1.78% and the Potency [3] was “inactive”.
With `Cc1ncsc1CCCl` the Potency [1] was “inactive” and the activity (max response) [2] was 10.3%.
